The campaign covered roughly 340,000 compounds. About 2,100 (0.62%) were called active.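 The calls were made as follows: active = first-screen hits whose inhibition reached a set limit at any dose in the follow-up dose series; inconclusive = inhibition above the set first-screen limit but never retested; inactive = the rest.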 A selection follows. Entries with a potency or affinity are not part of this list.
target: Rac GTPase-activating protein 1 (Homo sapiens) (UniProt Q9H0H5); experiment: blockers of MgcRacGAP-driven Rac1 GTP hydrolysis – biochemical, ADP Hunter fluorescence, primary and confirmatory, confirmation (AID 624330); conditions: MgcRacGAP-stimulated Rac1 GTP hydrolysis, at 30 µM, hits give high values, GST-tagged Rac1 F28L mutant substrate;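 also: fluorescence reports GDP produced by GAP-driven GTP hydrolysis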
Sequence (Q9H0H5 whole entry, looked up): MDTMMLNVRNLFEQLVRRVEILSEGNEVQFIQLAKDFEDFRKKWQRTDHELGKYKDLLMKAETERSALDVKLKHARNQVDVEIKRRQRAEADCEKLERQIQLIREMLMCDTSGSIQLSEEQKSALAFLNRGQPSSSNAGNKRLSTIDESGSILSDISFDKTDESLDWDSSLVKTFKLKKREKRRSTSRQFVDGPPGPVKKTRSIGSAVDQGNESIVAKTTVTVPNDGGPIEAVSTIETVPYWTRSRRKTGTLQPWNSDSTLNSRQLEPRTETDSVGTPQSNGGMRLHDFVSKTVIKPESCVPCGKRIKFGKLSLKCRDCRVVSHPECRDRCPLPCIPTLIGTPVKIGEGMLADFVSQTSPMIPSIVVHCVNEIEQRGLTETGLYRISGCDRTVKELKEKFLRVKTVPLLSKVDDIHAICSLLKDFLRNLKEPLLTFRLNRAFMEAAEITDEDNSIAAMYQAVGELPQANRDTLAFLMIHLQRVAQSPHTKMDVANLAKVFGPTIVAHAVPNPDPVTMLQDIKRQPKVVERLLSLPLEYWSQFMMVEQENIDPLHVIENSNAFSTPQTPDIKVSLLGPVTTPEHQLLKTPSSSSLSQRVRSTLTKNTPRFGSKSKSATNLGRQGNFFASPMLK

inhibition, inactive:
O=C(N/N=C/c1ccc(F)c(F)c1)c1cccc(S(=O)(=O)N2CCCCC2)c1 0.51%
CCOc1cc(/C=N/NC(=O)c2cccc(S(=O)(=O)N3CCCC3)c2)ccc1OCC(=O)N(C)C 5.83%
CCOc1ccccc1/C=N/NC(=O)c1cccc(S(=O)(=O)N2CCOCC2)c1 5.13%
O=C(NN=Cc1ccc(F)cc1)c1cccc(S(=O)(=O)N2CCCC2)c1 6.35%
CCN(CC)S(=O)(=O)c1cccc(C(=O)N/N=C/c2cccc(O)c2O)c1 15%
CCN(CC)S(=O)(=O)c1cccc(C(=O)N/N=C/c2cc(OC)c(O)c(OC)c2)c1 13.8%
O=C(O)c1ccc(S(=O)(=O)N2CCCCCCC2)cc1 13.8%
O=C(/C=C/c1ccc(N2CCCCC2)c([N+](=O)[O-])c1)c1ccc(S(=O)(=O)N2CCCC2)cc1 6.38%
COc1cc2c(cc1OC)C(c1ccccc1)N(C(=O)C(C)(C)C)CC2 (stereo not given) 5.24%
COc1cc(/C=N/NC(=O)c2cccc(S(=O)(=O)N3CCCCC3)c2)cc(Br)c1O 18.1%
COc1cc(/C=N/NC(=O)c2cccc(S(=O)(=O)N3CCCC3)c2)cc(OC)c1O 15.2%
O=C(COC(=O)C1CC1)NCCc1ccccc1 -3.28%
COCCCN1C(=O)C(CC(=O)NCc2ccco2)CC(C(=O)N(C)C)=C1C (stereo not given) 14.3%
CCOc1ccc(NC(N)=O)cc1 2.99%
CCOc1ccc(NS(=O)(=O)c2ccc(N)cc2)cc1 1.38%
CCc1ccc(N2CN(Cc3cccnc3)CNC2=S)cc1 4.47%
COc1ccc(C2C(C(=O)Nc3cccc(C)n3)c3ccccc3C(=O)N2C)cc1 (stereo not given) 5.99%
O=C(c1cccc(F)c1)N1CCN(Cc2ccco2)CC1 24.7%
O=C(c1cccnc1)N1CCN(Cc2cccc(F)c2)CC1 23.3%
COc1ccc(Br)cc1CN1CCN(C(=O)c2cccc(F)c2)CC1 26.9%
O=C(c1cccnc1)N1CCN(Cc2ccc3ccccc3c2)CC1 22.8%
O=C(CCn1nc(-c2ccc(Cl)cc2)ccc1=O)N1CCN(c2ccccc2)CC1 11.2%
Cc1sc(NC(=O)CCC(=O)O)c(C#N)c1C 4.82%
CCCCNc1c(-c2ccc(-c3ccc(OC)cc3)c(OC)c2)nc2ccccn12 0.86%
CCc1nc2ccccc2c(C(=O)O)c1C 1.89%
CCOc1ccc(CC2S/C(=N/N=C/c3ccco3)NC2=O)cc1 (stereo not given) -0.79%
CN(C(=O)c1ccc(NC(=O)Cc2ccc(NC(=O)C3CCN(C(=O)C4CCCC4)CC3)cc2)cc1)C1CC1 4.41%
CCC(C)NC(=O)CNC(=S)N(CCCN1CCOCC1)Cc1cccs1 (stereo not given) -3.85%
Cc1ccc2c(c1)N(C(=O)CCC(=O)N1CCC(C(N)=O)CC1)CCO2 -0.21%
CCC1(c2ccccc2)NC(=O)N(CC(=O)Nc2ccccc2N2CCCC2)C1=O (stereo not given) 2.64%
O=C(CN1C(=O)NC2(CCCCC2)C1=O)Nc1ccc(N2CCCCC2)cc1 -8.69%
Cc1cc(Cl)ccc1NC(=O)CN1C(=O)NC2(CCCC2)C1=O 7.39%
Cc1cc(N2CCCC2)ccc1NC(=O)CN1C(=O)NC(C)(c2ccccc2)C1=O (stereo not given) 22.9%
Cc1ccc(C)c(NS(=O)(=O)c2cc3c4c(c2)CC(=O)N4CCC3)c1 12.2%
COc1cc([C@@H]2OC[C@@H]3[C@H]2CO[C@@H]3c2ccc3c(c2)OCO3)ccc1O 15.6%
Cc1ccc(C2C(=O)c3ccccc3C2=O)cc1 5.72%
O=C1c2ccccc2C(=O)C1c1ccc(Br)cc1 9.65%
COc1ccc(C2C(=O)c3ccccc3C2=O)cc1OC 8.73%
COc1cc(C2OCC3C(c4cc(OC)c(OC)c(OC)c4)OCC23)cc(OC)c1OC (stereo not given) 3.17%
COc1cc(C2N(C)C(=O)c3ccccc3N2C)ccc1O (stereo not given) 9.29%
O=C(NNc1nc2c(F)cccc2s1)c1ccccc1 3.05%
CC(=O)NC(CC(=O)NCCc1ccccc1)c1ccccc1 (stereo not given) 5.84%
COc1cc(/C=C/C(=O)O)cc(S(=O)(=O)N(CC(C)C)CC(C)C)c1OC 3.78%
Cc1cc(OC(C)C(=O)NCCCN2CCOCC2)c2c(C)cc(=O)oc2c1 (stereo not given) 5.41%
CCN1C[C@@H]2[C@@H]3C(=O)N(C)C(=O)[C@@H]3[C@](Cc3ccccc3)(C(=O)OC)N2C1=NCc1ccccc1 8.57%
COc1cccc(NC(=O)COc2ncnc3sc(C)c(C)c23)c1 5.65%
CCOc1ccccc1/C=C(/NC(=O)c1ccccc1)C(=O)N(CC)CC 5.35%
CC[C@]12C(=O)N(C)C[C@H]([C@@H]3C(=O)N(C)C(=O)[C@@H]31)N2C(=O)c1ccc(F)cc1 7.98%
CNS(=O)(=O)c1cccc(C(=O)OCC(=O)C23CC4CC(CC(C4)C2)C3)c1 2.1%
COCc1cc(C)nc(OCC(=O)N/N=C/c2ccccc2)c1C#N 5.88%
O=C(COc1ccccc1[N+](=O)[O-])N/N=C/c1ccc(O)c([N+](=O)[O-])c1 5%
O=C(COc1cccc2cccnc12)N/N=C/c1ccccc1O 9.73%
COCc1cc(C)nc(OCC(=O)N/N=C/c2ccc(C)cc2)c1C#N 6.19%
COc1ccc(/C=N/NC(=O)COc2cccc3cccnc23)cc1OC 12%
O=C(COc1ccccc1[N+](=O)[O-])N/N=C/c1ccncc1 3.99%
CC(C(=O)NCC1CCCCC1)N(C)Cc1ccc(Cl)cc1 (stereo not given) 9.97%
NC(=O)c1ccc(NC(=O)CCc2nc3ccccc3s2)cc1 9.08%
Fc1ccccc1CN1CCN(c2ncccn2)CC1 18.2%
COc1ccc(CN2CCN(C(=O)c3cccnc3)CC2)cc1Br 26.4%
COc1ccccc1C(=O)N1CCN=C1SCc1cccnc1 9.35%
COc1ccccc1C(=O)N1CCN(CCc2ccccc2)CC1 5.14%
COc1cccc(OC)c1C(=O)N1CCN(Cc2ccncc2)CC1 17.3%
CCOc1ccccc1/C=C/c1nc2ccccc2[nH]c1=O -3.6%
CSCCC(=O)N(C)CC1CCN(CCc2cccc(C(F)(F)F)c2)CC1 -11.6%
COc1cc(OC)nc(NC(=O)NS(=O)(=O)c2ccc(OC(F)(F)F)cc2)n1 7.78%
COc1ccc2nc(SCC(=O)NC3CCCCC3C)[nH]c2c1 (stereo not given) 6.19%
COc1ccc(C(O)(C(C)C)C(CN2CCOCC2)c2ccc(Cl)cc2)cc1 (stereo not given) 3.23%
Oc1ccccc1/C=N/NC1=NCCCCC1 -4.7%
COc1ccc(-c2cnnc(N/N=C/c3ccc(O)cc3)n2)cc1 15.5%
COc1ccc(/C=N/Nc2cc(C)nc(NS(=O)(=O)c3ccc(C)cc3)n2)cc1 8.72%
COc1cc(/C=N/Nc2nc(C)cc(C)n2)cc(OC)c1OC 18.6%
COc1cc(/C=N/Nc2nc(C)cc(C)n2)ccc1OC(=O)c1ccco1 12.7%
Oc1ccc(/C=N/NC2=NCCCCC2)cc1 14.8%
COc1cc(/C=N/Nc2cc(C)nc(NS(=O)(=O)c3ccc(C)cc3)n2)ccc1O 23.4%
COc1ccc(-c2cnnc(N/N=C/c3ccc(O)c(OC)c3)n2)cc1 28.9%
CC(=O)NCc1nc2ccccc2n1Cc1ccccc1F 2.14%
Cc1cccc(C(=O)OCC(=O)NC2CCCCCCC2)c1 -0.77%
Cc1cc(C)c(C#N)c(SCc2nc3ccccc3[nH]2)n1 11.2%
CCN(C(=O)c1ccccc1)c1ccc([N+](=O)[O-])cc1 6.29%
C=CCn1c(N)cc(=O)nc1SCC(=O)Nc1ccc2ccccc2c1 6.15%
NC1=NC(c2ccccc2)CC(=O)N1 (stereo not given) 0.78%
COc1ccc(OC)c(CN2CCN(CC(=O)Nc3ccccc3C(=O)NC3CC3)CC2)c1 3.43%
Cc1ccc(-n2c(CNc3cccc(Cl)c3)n[nH]c2=S)cc1 -10.3%
CCN(CC)S(=O)(=O)c1cccc(C(=O)NCC2CCCO2)c1 (stereo not given) -3.29%
S=C(c1ccc(-c2ccccc2Cl)o1)N1CCOCC1 10.6%
COc1ccccc1/C=N/NC1=NCCCCC1 4.83%
Cc1cc(C)nc(N/N=C/c2ccc(Cl)cc2)n1 7.83%
COc1cc(/C=N\Nc2nc(-c3ccc(C)cc3)c(NC(C)=O)s2)ccc1O 17.7%
COc1cc(/C=N/Nc2nnc3c(n2)[nH]c2ccccc23)ccc1O 9.92%
CCNc1nc(NCC)nc(N/N=C/c2ccccc2)n1 5.89%
Cc1ccc(/C=N/Nc2nc(C)cc(C)n2)cc1 6.97%
COc1ccc(/C=N/NC2=NCCCCC2)cc1 -0.36%
CCNc1nc(NCC)nc(N/N=C/c2ccc(Br)cc2)n1 4.59%
CS(=O)(=O)N(CC(=O)N1CCCC1)c1cc(Cl)ccc1Cl 8.42%
Cc1ccc(S(=O)(=O)NCC(c2ccco2)N2CCc3ccccc3C2)cc1 (stereo not given) 2.71%

— PubChem BioAssay AID624330 (Southern Research Specialized Biocontainment Screening …, 2012)
